This note sets out measurements from PubChem BioAssay.

Assay [1] is described as follows: anti-His antibody binders, primary screen, artefact control for SMM control protein annotation, biochemical, small-molecule microarray, 635 nm fluorescence (AID 1128).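 Note: score merges feature fluorescence with signal-to-noise for each printed compound spot.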 As to conditions: anti-His Alexa647 antibody binding, higher = more signal.
For assay [2], the system named is Human papillomavirus type 1a E7 protein (residues 1-88). The assay can be described thus: HPV1a E7 small-molecule binders, primary screen, biochemical, small-molecule microarray, residues 1-88, 635 nm (AID 1129). As to conditions: small-molecule microarray binding, fluorescence 635 nm; higher = more signal.
In assay [3] the target is Focal adhesion kinase 1 (Homo sapiens) (UniProt Q05397). The assay can be described thus: small-molecule microarray binders of FAK, primary screen, biochemical, 635/667 nm fluorescence, BSA, DTT (AID 1130).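 Note: composite of spot emission at 667 nm and signal to noise over triplicate slides.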 As to conditions: PTK2 binding, 635 nm fluorescence, higher = more signal.
The test system of assay [4] is Fibrinogen (Alexa647-labelled). Description: fibrinogen binders on compound microarrays, profiling panel, artefact control for SMM control-protein annotation, biochemical, small-molecule microarray, 635/667 nm fluorescence (AID 1131).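 Note: z-score merges 667 nm fluorescence with per-spot signal-to-noise over triplicate slides.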 As to conditions: fibrinogen-A647 binding fluorescence, higher = more signal.
Assay [5] has as its target Follistatin (Homo sapiens) (UniProt P19883). Description: follistatin binders on small-molecule microarrays, primary screen, biochemical, small-molecule microarray, 635/667 nm fluorescence (AID 1132). Particulars: FST binding, 635 nm fluorescence, higher = more signal.
In assay [6] the target is Fibroblast growth factor 2 (Homo sapiens) (UniProt P09038). The assay can be described thus: FGF2 binders on small-molecule microarrays, primary screen, biochemical, small-molecule microarray, 635/667 nm fluorescence (AID 1133). Particulars: small-molecule microarray binding, FGF2, fluorescence 635/667; higher = more signal.
Assay [7] can be described thus: mitochondrial membrane potential change in A549 cells, profiling panel, cell-based, JC-1 fluorescence, basal, 24 h, 100 nL (AID 1138).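 Note: A549 lung adenocarcinoma cells under basal conditions with no added stimulus; test concentration not given here.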 As to conditions: higher = more signal.
In the next assay the test system is Lefty1. The assay can be described thus: Lefty1 binders on small-molecule microarrays, primary screen, biochemical, small-molecule microarray, 635/667 nm fluorescence (AID 1139). As to conditions: small-molecule microarray binding, fluorescence 635/667; higher = more signal.
The subject of assay [8] is wheat germ agglutinin (Triticum aestivum), Alexa647-labelled. Description: wheat germ agglutinin binders on compound microarrays, profiling panel, artefact control for SMM control-protein annotation, biochemical, small-molecule microarray, 635/667 nm fluorescence (AID 1140).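 Note: score merges 667 nm feature emission with signal to noise over triplicate slides.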 As to conditions: WGA-A647 binding, 635 nm fluorescence, higher = more signal.
The target of assay [9] is Luciferin 4-monooxygenase (Photinus pyralis) (UniProt P08659). Description: firefly luciferase enzyme inhibitors, primary screen, biochemical, luminescence, purified enzyme, 2006 set (AID 1141).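 Note: cell-free assay with purified firefly luciferase at 100 ng per well in PBS; test concentration not given here.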 As to conditions: SteadyGlo luminescence, 30 min, higher = more signal, called active from +8 up or from −8 down.

Calls of active or inactive are those of the source.

Chain of Luciferin 4-monooxygenase (Photinus pyralis) (P08659 whole entry, looked up): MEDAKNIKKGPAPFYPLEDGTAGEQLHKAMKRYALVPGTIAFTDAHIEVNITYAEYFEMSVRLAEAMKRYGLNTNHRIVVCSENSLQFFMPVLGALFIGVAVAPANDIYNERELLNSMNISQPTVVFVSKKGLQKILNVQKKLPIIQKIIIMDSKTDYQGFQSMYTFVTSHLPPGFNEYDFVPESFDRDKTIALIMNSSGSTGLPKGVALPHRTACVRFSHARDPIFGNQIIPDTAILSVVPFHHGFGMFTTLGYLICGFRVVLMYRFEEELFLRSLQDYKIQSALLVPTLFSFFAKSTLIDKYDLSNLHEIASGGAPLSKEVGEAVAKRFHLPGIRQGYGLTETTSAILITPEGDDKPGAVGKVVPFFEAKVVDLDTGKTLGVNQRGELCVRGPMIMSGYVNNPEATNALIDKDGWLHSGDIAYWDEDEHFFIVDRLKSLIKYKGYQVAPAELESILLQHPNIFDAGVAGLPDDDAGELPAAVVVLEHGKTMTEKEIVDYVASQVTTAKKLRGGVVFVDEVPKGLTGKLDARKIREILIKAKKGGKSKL
Chain of Fibroblast growth factor 2 (Homo sapiens) (P09038 whole entry, looked up): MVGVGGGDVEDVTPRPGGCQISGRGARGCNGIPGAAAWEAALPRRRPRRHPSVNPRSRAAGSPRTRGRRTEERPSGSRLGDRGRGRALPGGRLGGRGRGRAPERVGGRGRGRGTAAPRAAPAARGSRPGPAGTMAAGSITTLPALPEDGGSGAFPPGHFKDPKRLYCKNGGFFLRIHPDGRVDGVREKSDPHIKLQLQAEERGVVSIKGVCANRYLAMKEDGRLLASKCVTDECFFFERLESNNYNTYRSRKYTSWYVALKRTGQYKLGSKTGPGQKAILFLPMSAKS
Chain of Follistatin (Homo sapiens) (P19883 whole entry, looked up): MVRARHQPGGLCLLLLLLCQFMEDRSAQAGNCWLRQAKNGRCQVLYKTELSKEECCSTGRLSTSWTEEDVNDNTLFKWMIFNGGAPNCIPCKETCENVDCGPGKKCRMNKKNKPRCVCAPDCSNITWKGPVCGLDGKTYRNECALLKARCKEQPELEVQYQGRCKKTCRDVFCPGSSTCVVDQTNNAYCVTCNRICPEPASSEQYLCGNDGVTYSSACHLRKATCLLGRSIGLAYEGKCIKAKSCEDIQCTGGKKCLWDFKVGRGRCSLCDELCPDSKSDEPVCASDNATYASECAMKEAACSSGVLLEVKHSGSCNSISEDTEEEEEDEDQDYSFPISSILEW
Chain of Focal adhesion kinase 1 (Homo sapiens) (Q05397 whole entry, looked up): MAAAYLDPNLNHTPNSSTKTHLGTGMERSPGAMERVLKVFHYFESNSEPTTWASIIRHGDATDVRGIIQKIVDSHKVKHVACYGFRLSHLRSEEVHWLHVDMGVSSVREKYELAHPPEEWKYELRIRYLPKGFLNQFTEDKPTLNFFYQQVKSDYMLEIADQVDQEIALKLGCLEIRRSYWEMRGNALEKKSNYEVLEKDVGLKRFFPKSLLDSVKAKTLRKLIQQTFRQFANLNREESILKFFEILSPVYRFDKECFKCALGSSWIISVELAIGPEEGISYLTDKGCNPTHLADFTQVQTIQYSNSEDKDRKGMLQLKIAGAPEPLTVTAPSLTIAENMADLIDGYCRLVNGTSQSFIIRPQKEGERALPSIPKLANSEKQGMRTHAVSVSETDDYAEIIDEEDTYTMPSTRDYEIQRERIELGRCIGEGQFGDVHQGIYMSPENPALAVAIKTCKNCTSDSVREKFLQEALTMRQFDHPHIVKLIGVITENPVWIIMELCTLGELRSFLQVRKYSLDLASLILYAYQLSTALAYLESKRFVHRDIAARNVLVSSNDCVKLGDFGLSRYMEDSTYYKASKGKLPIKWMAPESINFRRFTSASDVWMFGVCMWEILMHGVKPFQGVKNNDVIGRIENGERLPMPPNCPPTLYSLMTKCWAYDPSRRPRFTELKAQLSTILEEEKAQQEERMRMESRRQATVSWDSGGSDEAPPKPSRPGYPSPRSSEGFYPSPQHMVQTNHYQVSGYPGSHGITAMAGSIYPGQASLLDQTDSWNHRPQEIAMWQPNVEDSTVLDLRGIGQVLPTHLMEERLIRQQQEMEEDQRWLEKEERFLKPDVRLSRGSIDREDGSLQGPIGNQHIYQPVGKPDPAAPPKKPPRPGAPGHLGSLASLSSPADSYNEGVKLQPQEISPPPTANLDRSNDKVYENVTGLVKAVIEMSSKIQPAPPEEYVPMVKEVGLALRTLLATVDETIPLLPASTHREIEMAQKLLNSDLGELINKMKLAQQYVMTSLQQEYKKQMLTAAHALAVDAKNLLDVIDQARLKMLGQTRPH

As for `C=CCC(OC(C)=O)[C@@H]1[C@@H](N(Cc2ccc(-c3cccc(C(F)(F)F)c3)o2)C(=O)c2ccc(-c3ccccc3)cc2)c2cc(OCCCO)ccc2N1C(=O)c1ccc2ccccc2c1` (stereo not given in full), the composite z-score was -0.191 in assay [1]; -0.06 in assay [2]; 0.0473 in assay [3]; -0.0951 in [4]; 1.02 in [5]; 0.23 in assay [6]. For the same molecule, the composite z-score in the assay with Lefty1 was 1.17; in assay [8], 0.0415. Further, the results for the z-score in [7] and in assay [9] were 0.413 and 0.85 (inactive), respectively.

In the case of `COC(=O)[C@@]1(Cc2ccc(OC)cc2)[C@H]2c3cc(C(=O)N4CCCC4)n(Cc4c(CO)[nH]cc(C)c4=O)c3C[C@H]2CN1C(=O)c1ccccc1`, the composite z-score in [1] is 1; in assay [2], 1.24; in assay [3] it was 0.502; in assay [4] it was 0.91; in [5] it was -0.116; in [6], -0.0376. The composite z-score in the assay on Lefty1 is -0.116; in [8], 0.723. Moreover, the z-score was 0.534 in assay [7] and 0.835 (inactive) in assay [9].

`COc1ccc([Si](C)(C)[C@@H]2[C@@H](CC(=O)N(CCO)Cc3ccccc3)O[C@]3(C(=O)N(Cc4ccc(N5C(=O)c6cccc7cccc5c67)cc4)c4ccccc43)[C@H]2C)cc1`: the composite z-score is 2.39 in assay [1]; 0.65 in assay [2]; 0.369 in assay [3]; 0.674 in assay [4]; 0.552 in [5]; 0.943 in assay [6]. The figures for the composite z-score (in the assay on Lefty1; in assay [8]) were 0.449 and 0.934, respectively. Further, the z-score in assay [7] was -0.216; in assay [9], -0.389 (inactive).

Consider `O=C(NC1CC1)[C@@H]1c2ccccc2C(=O)N(Cc2cc(C(F)(F)F)cc(C(F)(F)F)c2)[C@H]1c1ccc(CO)cc1`, for which the composite z-score in [1] was determined as 0.399; in assay [2] it was 0.228; in [3], 0.052; in assay [4] it was 0.427; in assay [5], 0.755; in assay [6], 0.0292. Further, the results for the composite z-score (in the assay with Lefty1; in [8]) were -0.291 and 0.416, respectively. Besides, the values for the z-score in assay [7] and in [9] were -0.197 and -0.423 (inactive), respectively.

In the case of `CCCCCC1=C2CNC(CC(C)C)(C(=O)OC)C=C2C(C)C1=O` (stereo not given), the composite z-score in assay [1] is 0.654; in assay [2], 1.17; in assay [3] it was 1.61; in assay [4], 0.955; in assay [5], -0.127; in assay [6], -0.544. Besides, the composite z-score in the assay on Lefty1 is -0.145; in assay [8] it was 0.955. In addition, the z-score was 0.326 in [7] and -0.0622 (inactive) in assay [9].

With `N#Cc1ccc(-c2cccc(=O)o2)cc1`, the composite z-score in assay [1] came out at 0.212; in [2], 0.651; in [3], 0.111; in assay [4], 0.474; in [5] it was 0.268; in assay [6] it was 0.185. Moreover, the composite z-score with Lefty1 was found to be 0.249; in assay [8] it was 0.48. The z-score in [7] is -0.119; in assay [9] it was 1.68 (inactive).

In the case of `O=C1C2C=CC(C(O)c3cccs3)N(Nc3ccc([N+](=O)[O-])cc3)C2C(=O)N1c1ccccc1` (stereo not given), the composite z-score in assay [1] was 0.482; in [2], 1.11; in [3], 0.894; in assay [4] it was 0.697; in [5] it was 0.337; in [6], -0.105. For the same molecule, the composite z-score was -0.457 in the assay with Lefty1 and 0.844 in assay [8]. Moreover, the z-score was -0.908 in assay [7] and 1.1 (inactive) in assay [9].

For the molecule `CN1C(=O)C2C(C1=O)C1C=C(CCCO)C2C(C2CC2)N1Cc1cccc(OC(F)(F)F)c1` (stereo not given), the composite z-score in [1] is 1.37; in assay [2], 0.925; in [3], 1.35; in assay [4], 0.0349; in assay [5], -0.0603; in assay [6] it was -0.862. The composite z-score is 0.0613 with Lefty1 and 1.04 in assay [8]. The figures for the z-score in [7] and in assay [9] were -0.198 and -0.478 (inactive), respectively.

In the case of `COc1ccc([Si](C)(C)[C@H]2[C@H](CC(=O)N3Cc4ccccc4C[C@H]3CO)O[C@@]3(C(=O)N(C)c4ccccc43)[C@@H]2C)cc1`, the composite z-score in assay [1] worked out at 1.45; in assay [2] it was 1.19; in [3], 0.333; in assay [4] it was 0.945; in [5] it was 1.52; in [6], 1.24. The composite z-score is 1.58 in the assay on Lefty1 and 0.938 in [8]. For the same molecule, the z-score is 0.206 in assay [7] and -0.243 (inactive) in assay [9].

Take `COc1ccccc1CN1C(=O)c2ccccc2[C@](Cc2ccccc2I)(C(=O)NCC(C)C)[C@@H]1c1ccc(CO)cc1`: the composite z-score in assay [1] was -0.718; in assay [2], 0.654; in assay [3], -0.299; in [4], 0.378; in assay [5] it was 1.05; in assay [6], 0.133. In addition, the results for the composite z-score (in the assay with Lefty1; in [8]) were -0.803 and 0.0043, respectively. The z-score in [7] is 2.54; in [9], -1.22 (inactive).

`CC[C@@H]1C=C(C(=O)O)[C@H](c2ccc(OC)cc2)N1S(=O)(=O)c1ccc(C)cc1`: the composite z-score in assay [1] is -0.0418; in assay [2], 0.521; in [3], 0.359; in [4], -0.342; in [5], -0.055; in [6], -0.477. Also, the composite z-score in the assay on Lefty1 is 0.112; in assay [8], 0.164. Also, the figures for the z-score in assay [7] and in assay [9] were 0.0749 and 1.04 (inactive), respectively.

As to `COCCOC(=O)N1C(=O)[C@@]2(c3ccccc31)[C@H](C(=O)N1CCN(c3ncccn3)CC1)[C@H]1C(=O)O[C@H](c3ccccc3)[C@H](c3ccccc3)N1[C@@H]2c1ccccc1OCCO`, the composite z-score in assay [1] is 0.724; in [2] it was 1.18; in [3], 0.382; in [4] it was 0.867; in [5], 1.15; in assay [6], 0.606. For the same molecule, the composite z-score was 1.02 in the assay with Lefty1 and 0.272 in assay [8]. Moreover, the z-score in [7] is -0.531; in assay [9], -0.0896 (inactive).

With `COC(=O)[C@@]1(Cc2ccc(OC)cc2)[C@H]2c3cc(C(=O)N(C)C)[nH]c3C[C@H]2CN1C(=O)c1ccccc1`, the composite z-score in assay [1] is 0.279; in assay [2], -0.154; in assay [3] it was 0.0999; in assay [4] it was 0.804; in assay [5] it was -0.205; in [6], -0.738. Besides, the composite z-score with Lefty1 was -0.275; in assay [8], 0.895. In addition, the z-score in assay [7] was 0.638; in assay [9], 0.0806 (inactive).

Regarding `Cc1ccc(S[C@]2(C(=O)NCc3ccccc3)CC(=O)N(Cc3ccccc3C(F)(F)F)[C@@H]2c2ccc(CO)cc2)cc1`, the composite z-score is -0.645 in assay [1]; -0.347 in assay [2]; -0.496 in [3]; 0.443 in [4]; -1.4 in assay [5]; -0.574 in [6]. In addition, the composite z-score is -1.51 with Lefty1 and -0.212 in assay [8]. Also, the z-score in assay [7] is 0.802; in assay [9], -0.0819 (inactive).

In the case of `C=C(COC)C(=O)CC[C@H](OC(=O)c1cccnc1)c1ccc(OCCO)cc1`, the composite z-score in [1] is -0.108; in [2], 0.355; in [3], -0.172; in assay [4], 0.637; in assay [5] it was 1.07; in assay [6], 0.893. Moreover, the composite z-score in the assay on Lefty1 was 1.63; in assay [8] it was 0.73. The values for the z-score in assay [7] and in [9] were -0.747 and -2.23 (inactive), respectively.

For the molecule `[N-]=[N+]=Nc1ccccc1[C@@H]1OC(c2ccc(OCCCO)cc2)=N[C@]1(Cc1ccccc1)C(=O)NCCN1CCOCC1`, the composite z-score in assay [1] was 0.598; in assay [2], 1.28; in assay [3], 0.15; in assay [4] it was 0.993; in [5], 0.675; in [6] it was -0.155. The figures for the composite z-score (in the assay with Lefty1; in [8]) were 0.278 and 0.399, respectively. Also, the z-score in [7] was -0.225; in assay [9], -5.81 (inactive).
